High-throughput results deposited in PubChem BioAssay by National Center for Advancing Translational Sciences (NCATS).
TRHR PAM: allosterically enhances the human TRH receptor | actives 0.66% (n = 360,000) | TRHR cells, fluo-8 calcium fluorescence, EC20 TRH enhancement | enhancement, % at 2 µM | P34981; in the data active = enhancement above about 30%; also: 0% is about no effect
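Enhancer read-out: after compound pinning and an initial kinetic agonist-mode read, an EC20 of TRH (10 nM final) was injected and fluo-8 calcium signal (Ex 480/Em 530) followed at 1 s/cycle for 100 cycles in TRHR-expressing cells.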
D1 agonist: agonists of human D1 dopamine receptor | HEK293 T-REx D1 cells, calcium flux, agonist mode | AID 504660 | activation, % at 2 µM | P21728 | actives 1% (n = 360,000); also: 0% is about no effect
Target sequence (P21728 whole entry, looked up): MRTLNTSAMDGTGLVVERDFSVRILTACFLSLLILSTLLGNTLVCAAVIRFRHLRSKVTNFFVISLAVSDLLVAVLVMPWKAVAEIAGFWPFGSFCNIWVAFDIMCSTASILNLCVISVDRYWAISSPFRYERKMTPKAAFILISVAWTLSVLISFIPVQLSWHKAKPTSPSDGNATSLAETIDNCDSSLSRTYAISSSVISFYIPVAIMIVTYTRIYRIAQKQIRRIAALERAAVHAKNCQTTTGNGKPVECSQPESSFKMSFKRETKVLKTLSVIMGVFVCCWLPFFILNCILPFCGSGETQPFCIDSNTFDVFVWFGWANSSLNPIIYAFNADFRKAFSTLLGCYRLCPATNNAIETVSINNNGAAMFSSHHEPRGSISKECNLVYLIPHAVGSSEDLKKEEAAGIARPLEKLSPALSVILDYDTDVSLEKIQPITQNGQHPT
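Inducible HEK293 T-REx D1 cells, force-coupled to calcium signalling, were plated at 4000 cells/well with tetracycline and held overnight at 30 C. After no-wash calcium dye loading, compound-evoked calcium rise over 180 s flagged agonists.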
TRHR ag: activates the human TRH receptor. P34981. TRHR cells, calcium flux fluo-8, FDSS agonist mode. activation, % at 2 µM. actives 0.18% (n = 360,000); also: 0% is about no effect
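In this calcium-flux screen, cells bearing human TRHR are dye-loaded with fluo-8, baselined for 10 cycles, then exposed to library compounds; positive kinetic calcium responses during the agonist phase mark hits, with TRH as control.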
D1 potentiator: enhances dopamine response at the human D1 receptor; P21728; HEK293 TREx D1 cells, calcium flux, dopamine EC20 potentiation; potentiation, % at 10 µM; actives 0.036% (n = 360,000); AID 504651; in the data active = potentiation above about 30%; also: 0% is about no effect
D1 antag: blocks dopamine activation of the human D1 receptor; HEK293 TREx D1 cells, calcium flux, dopamine EC80; stronger effect = lower value; activity change, negative = inhibition, % at 10 µM; AID 504652; P21728; actives 3.2% (n = 360,000); in the data active = activity change below about -30%; also: % is scaled to controls: 0 for no effect and ±100 for the full control effect
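Tetracycline-induced HEK293 T-REx cells with force-coupled D1 receptor were loaded with a no-wash calcium dye. Compound was added after a 10 s baseline and read kinetically for 180 s; EC80 dopamine was then added and calcium flux followed another 180 s.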
An asterisk follows results filed as active; / = no result given. Most compounds without a hit are left out; they make up all but 4.6% or so of the library. Rule as the data show it, unless noted: active = activation above about 30%; inactive = the rest.

SMILES	TRHR PAM	D1 agonist	TRHR ag	D1 potentiator	D1 antag
CCCCCCCNC(=O)COc1ccc2c(c1)C(=O)CC(C)(C)O2	6	0	0	-3	14
CN(C)c1ccc(CN(Cc2ccco2)C(=O)COc2ccc(F)cc2)cc1	7	-2	-1	2	-9
Cc1ccc(S(=O)(=O)N(C)C)cc1NC(=S)NC(C)CCC(C)C (stereo not given)	-5	12	1	-4	-59*
Cc1cc(C)cc(NS(=O)(=O)c2ccc(N3CCCCS3(=O)=O)cc2)c1	-2	8	1	0	-11
COC(=O)c1oc2ccccc2c1NC(=O)c1ccccc1O	9	14	-1	-6	-43*
CCC(=O)C1=C(c2ccc(F)cc2)N(C(=O)CC)n2c(nnc2-c2ccc(OC)cc2)S1	0	1	0	-2	/
Cc1ccc(OCc2cc(C(=O)N(C)CC3CCOCC3)no2)cc1C	2	56*	0	-8	2
CC(=O)c1ccc(NC(=O)c2ccc3snnc3c2)cc1	-14	2	1	-3	-24
CCN1CCN(C(c2ccc(OC)cc2)c2c(O)cc(C)n(CCOC)c2=O)CC1 (stereo not given)	-4	0	0	3	-7
O=C(N/N=C/c1ccc([N+](=O)[O-])o1)c1cc2ccccc2o1	5	1	0	-4	6
CC(=O)c1ccc(S(=O)(=O)N2CCN(C(=O)c3ccc(-n4cncn4)c([N+](=O)[O-])c3)CC2)cc1	6	0	0	-3	-50*
COc1ccc(NC(=O)Nc2ccc(F)cc2)cn1	2	16	1	-2	-18
CCOc1cccc(C(=O)N2CCC(c3nc4ccccc4s3)CC2)c1	5	0	0	-2	-36*
C=CCn1c(SCC(=O)c2c(N)n(CCC)c(=O)n(C)c2=O)nnc1-c1ccncc1	2	2	0	-8	-32*
CCn1ncc(S(=O)(=O)N2CCN(c3cccc(OC)c3)CC2)c1C	25	4	0	-5	-35*
CCN(CC)CCC(c1ccc(OC)cc1)c1c(O)cc(OC)cc1OC (stereo not given)	-3	8	0	-10	-32*
CC1CCN(CCNC(=O)c2ccc3c(=O)n(Cc4ccc(Cl)cc4)c(=S)[nH]c3c2)CC1	-4	88*	1	1	-51*
COc1ccc(NC(=O)CN2CCN(C(=O)c3ccco3)CC2)c(OC)c1	9	4	0	-3	3
CC(C)c1ccc(N2C(=O)C3C4C=CC(CC4)C3C2=O)cc1 (stereo not given)	1	12	1	0	-26
O=C(COC(=O)CC1Sc2ccccc2NC1=O)NCc1ccccc1 (stereo not given)	7	37*	0	-4	2
C/C(=C\C(=O)c1ccc(Br)cc1)NCc1ccccc1	7	1	1	-4	-15
Cc1ccc(CNC(=O)CNS(=O)(=O)c2cccs2)cc1	4	1	1	-2	6
Cc1c(N=C2Nc3cccc4cccc2c34)c(=O)n(-c2ccccc2)n1C	6	36*	10	-6	-8
CCOc1c(CC2C(=O)Nc3ccc(Br)cc32)cccc1OC (stereo not given)	9	69*	-3	-2	-41*
CCOc1ccc(CN2CCc3nc(Nc4ccc5c(c4)OCCO5)ncc3C2)cc1	3	2	2	3	18
SMILES	TRHR PAM	D1 agonist	TRHR ag	D1 potentiator	D1 antag
CN(c1ccc(C(=O)NCCSCc2ccc(Cl)cc2)cc1)S(=O)(=O)c1ccccc1	5	39*	-1	5	-19
Cc1cccc(C)c1NC(=O)C(=O)NCC(c1cccnc1)N1CCc2ccccc21 (stereo not given)	-5	-1	0	2	-9
COc1ccc(NS(=O)(=O)c2cc(NC(=O)c3cccs3)ccc2N2CCOCC2)cc1	18	2	0	3	-8
CCOC(=O)c1ccc(NC(=S)N(CCCN2CCN(C)CC2)Cc2cccs2)cc1	-2	9	1	-6	2
Cc1oc2ncn(CC(C)C)c(=O)c2c1C(=O)NCCCN(C)Cc1ccccc1	9	1	-1	-7	0
O=C(COc1ccc([N+](=O)[O-])cc1)N1CCC(c2nc3ccccc3s2)CC1	-3	7	0	-1	-82*
CCN1CCN(c2c(/C=C3\SC(=S)N(Cc4ccco4)C3=O)c(C)c(C#N)c(=O)n2C)CC1	32*	235*	-1	-6	-4
Cc1ccc(C(=O)Nc2nnc(S(=O)(=O)N3CCCCCC3)s2)cc1	5	1	0	-3	-2
CN(C)CCCN(C(=O)c1ccc2c(c1)CCCC2)c1nc2ccc(F)cc2s1	-4	10	0	-4	6
CCOc1cc(/C=N/NC(=O)c2ccncc2)ccc1OC(=O)c1ccccc1	-6	4	0	-10	-40*
CC(C)NCCCCOc1ccc(Br)cc1Cl	8	50*	-1	-5	-25
CCc1ccccc1S(=O)(=O)Cc1ccc(C(=O)NCc2ccc3c(c2)OCO3)o1	-9	0	0	-8	-56*
Cc1ccc(NS(=O)(=O)c2ccc(-c3cnc(C4CC4)o3)cc2)cc1N(C)C	0	7	1	1	-4
Cc1ccc2c(=O)cc(C(=O)Nc3c(C(=O)c4ccccc4)oc4ccccc34)oc2c1	0	1	0	0	3
COc1ccc(NC(=O)CSCC(=O)N2CCN(C(=O)c3ccco3)CC2)cc1	0	3	0	/	-63*
O=[N+]([O-])c1ccc(O)c(-c2cc(C(F)(F)F)nc(-c3ccccc3)n2)c1	-6	36*	7	-6	-48*
COc1cccc([C@H]2Nc3ccc(S(=O)(=O)Nc4cc(C)ccc4C)cc3[C@H]3C=CC[C@H]32)c1	2	2	0	-2	-1
CCN(CC)S(=O)(=O)c1ccc2[nH]cc(C(=O)NCCN3CCCCCC3)c(=O)c2c1	19	3	-1	-5	10
COc1cccc(NC(=O)Cc2c(O)c3ccccc3[nH]c2=O)c1	31*	1	1	-12	0
CCCCN(CC)CCNC(=O)C1CCCN(c2ncnc3onc(C)c23)C1 (stereo not given)	-5	-1	1	1	-30*
Clc1cccc(Cl)c1CNc1ccc(N2CCCC2)cc1	31*	-1	1	-2	2
O=C(Nc1nnc(-c2ccncc2)o1)c1ccc2ccccc2c1	5	4	-1	-1	-20
Cc1cc(C)c(NC(=O)c2cc3c(=O)n4ccccc4nc3n2C)c(C)c1	7	8	0	-3	-28
CCN1CCN(C(c2ccc(F)cc2)c2sc3nc(-c4ccco4)nn3c2O)CC1 (stereo not given)	11	1	0	0	/
